In PubChem BioAssay (Tox21):
Inconclusive results are not listed. Activity calls are given as the source filed them. Unless noted, calls come from the whole dose curve.

Key:
[1] = Nuclear factor erythroid 2-related factor 2/antioxidant responsive element (Nrf2/ARE) small molecule agonists: qHTS cell viability counter screen in human keratinocytes (AID 1919968; active = well fitted curve in the direction sought with a large enough effect in the repeat runs; an effect the other way counts as inactive or inconclusive; note: nearly all actives have a fitted effect of over 55% in size)
Method in brief: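 Stably transfected HaCaT (KeratinoSens), 1,500/well. Test agents in DMSO were applied for 23 h, 37 C/5% CO2. CellTiter-Fluor was incubated 1 h before the fluorescence read.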

[2] = Nuclear factor erythroid 2-related factor 2/antioxidant responsive element (Nrf2/ARE) small molecule agonists: luciferase reporter gene qHTS assay in human keratinocytes (AID 1919969); note: nearly all actives have a fitted effect of over 35% in size
[3] = target: KiSS-1 receptor (Homo sapiens) (UniProt Q969F8); assay: Human kisspeptin (KISS1R) small molecule agonists, calcium flux assay in KISS1R-HEK293 cells (AID 1920064; active = well fitted curve in the direction sought with a large enough effect in the repeat runs; an effect the other way counts as inactive or inconclusive)
Method in brief: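 After overnight (18 h) culture at 37 C/5% CO2, human KISS1R-HEK293 cells received calcium dye for 1 h, then test compound; emission at 540 nm (excitation 480 nm) was tracked for 3 min.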

[4] = G protein-coupled receptor (GPCR) small molecule agonists, calcium flux assay: HEK293 wild type cell line counter screen (AID 1920065)
Method in brief: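 Following 18 h incubation at 37 C/5% CO2, plates got calcium dye for 1 h; compounds, ATP or DMSO were then pinned in and fluorescence followed kinetically (480/540 nm).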

[5] = p53 small molecule agonists, cell-based qHTS assay with human liver microsomes (AID 1963577)
Method in brief: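 Fluorescence of the beta-lactamase reporter in p53RE-bla cells, detected with LiveBLAzer substrate (2 h, room temperature, dark), served as the read-out after 16 h compound exposure at 37 C with human liver microsomes and NADPH, each 0.5 mg/mL final.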

[6] = p53 small molecule agonists, cell-based qHTS assay with rat liver microsomes (AID 1963578)
Method in brief: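 Cells carrying a p53 response element–beta-lactamase reporter were plated and rested 5 h, then dosed with compound in DMSO plus rat liver microsomes and NADPH, each at 0.5 mg/mL final. After 16 h at 37 C, LiveBLAzer substrate was added for 2 h.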

[7] = p53 small molecule agonists, cell-based qHTS assay with human liver microsomes: qHTS cell viability counter screen (AID 1963579); note: nearly all actives have a fitted effect of over 45% in size
Method in brief: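 Cytotoxicity counter screen: p53RE-bla, 4,000 cells/well; 5 h settle, 37 C/5% CO2; cpd + HLM 0.5 mg/mL + NADPH 0.5 mg/mL (final); 16 h, 37 C; CellTiter-Glo, 30 min RT, luminescence.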

[8] = p53 small molecule agonists, cell-based qHTS assay: qHTS cell viability counter screen (AID 1963581); note: nearly all actives have a fitted effect of over 45% in size
Method in brief: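 qHTS counter screen: 16 h compound exposure at 37 C of p53RE-bla HCT-116 cells (4,000 per well, seeded 5 h prior), cell viability by ATP luminescence.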

[9] = p53 small molecule agonists, cell-based qHTS assay (AID 1963582; active = well fitted activation curve with a large enough effect in the signal ratio in the repeat runs, not every such curve was filed as active; the % refers to the signal ratio)
Method in brief: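 Measured: fluorescence from cleaved LiveBLAzer substrate. System: p53RE-bla cells, 16 h compound treatment at 37 C, 2 h substrate step at room temperature.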

[10] = target: 5-hydroxytryptamine receptor 2A (Homo sapiens) (UniProt P28223); assay: 5-hydroxytryptamine receptor 2A (HTR2A) small molecule antagonists, cell-based qHTS assay (AID 1963586); note: nearly all actives have a fitted effect of over 45% in size
Method in brief: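 CHO cells stably expressing human HTR2A were plated for 18 h at 37 C, then loaded with calcium dye for 1 h. Compounds were preincubated 5 min at room temperature before DOI (4 nM solution) was added. Kinetic fluorescence was read for 3 min.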

[11] = target: 5-hydroxytryptamine receptor 2A (Homo sapiens) (UniProt P28223); assay: 5-hydroxytryptamine receptor 2A (HTR2A) small molecule agonists, cell-based qHTS assay (AID 1963587); note: nearly all actives have a fitted effect of over 30% in size
Method in brief: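 Kinetic calcium-flux fluorescence (2 min, 1 sec intervals) after compound addition in agonist mode. HTR2A-CHO cells were cultured 18 h, then dye-loaded 1 h at 37 C.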

[12] = target: Muscarinic acetylcholine receptor M1 (Homo sapiens) (UniProt P11229); assay: Cholinergic receptor muscarinic 1 (CHRM1) small molecule antagonists, cell-based qHTS assay (AID 1963588); note: nearly all actives have a fitted effect of over 40% in size
Method in brief: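 Compounds were tested at 15 concentrations in three independent runs. Dye-loaded CHRM1-CHO cells were exposed 5 min at room temperature before stimulation by acetylcholine added at 50nM. Intracellular calcium was read kinetically on FDSS for 3 min.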

[13] = target: Muscarinic acetylcholine receptor M1 (Homo sapiens) (UniProt P11229); assay: Cholinergic receptor muscarinic 1 (CHRM1) small molecule agonists, cell-based qHTS assay (AID 1963589); note: nearly all actives have a fitted effect of over 35% in size
Method in brief: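 Kinetic fluorescence (1 s intervals) of calcium-sensitive dye in human M1 CHO cells after compound addition; cells pre-incubated 18 h at 37 C/5% CO2 and dye-loaded 1 h.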

[14] = cAMP Responsive Elements (CRE) small molecule agonists, cell-based qHTS assay (AID 1963590)
Method in brief: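 Test agents in DMSO were incubated 3 h at 37 C/5% CO2 with CRE-bla HEK 293T cells seeded 18 h earlier; LiveBLAzer B/G FRET substrate was added and read after 2 h at room temperature.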

[15] = cAMP Responsive Elements (CRE) small molecule antagonists, cell-based qHTS assay (AID 1963591; active = well fitted inhibition curve with a large enough effect in the signal ratio in the repeat runs, not every such curve was filed as active; the % refers to the signal ratio)
Method in brief: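 Reporter line CRE-bla HEK 293T in dialyzed-FBS DMEM; cells preincubated 18 h, treated 3 h with compound plus NKH477 (0.25 uM final); LiveBLAzer FRET, 2 h RT.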

[16] = target: Beta-2 adrenergic receptor (Homo sapiens) (UniProt P07550); assay: Adrenergic beta2 receptor (ADRB2) small molecule antagonists, cell-based qHTS assay (AID 1963592); note: series mostly up to about 92 µM; nearly all actives have a fitted effect of over 50% in size
Method in brief: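 Assay format: CHO-ADRB2 cells, 18-20hr seeding at 37C/5% CO2, then compound plus 1nM isoproterenol agonist mix for 0.5hr RT. Homogeneous time-resolved fluorescence cAMP detection after 1hr, expressed as 665/615 nm ratio.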

[17] = target: Beta-2 adrenergic receptor (Homo sapiens) (UniProt P07550); assay: Adrenergic beta2 receptor (ADRB2) small molecule agonists, cell-based qHTS assay (AID 1963593);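 note: CHO cells stably overexpressing human ADRB2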
Method in brief: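 CHO cells stably over-expressing ADRB2 were plated overnight at 37C, then dosed with compounds plus a stimulation mix containing 100uM IBMX and 25uM Ro-20-1724 for 0.5hr at room temperature. cAMP was measured by HTRF competition, 1hr.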

[18] = target: D(2) dopamine receptor (Homo sapiens) (UniProt P14416); assay: Dopamine D2 receptor (DRD2) small molecule agonists, cell-based qHTS assay (AID 1963594); note: nearly all actives have a fitted effect of over 35% in size
Method in brief: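 cAMP accumulation in DRD2-HEK293 cells measured by HTRF after 1 h detection; compounds added 10 min before NKH477 (200nM […]) forskolin-analogue stimulation, 30 min at room temperature, with Ro20-1724 present at 0.1 mM final.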

[19] = target: D(2) dopamine receptor (Homo sapiens) (UniProt P14416); assay: Dopamine D2 receptor (DRD2) small molecule antagonists, cell-based qHTS assay (AID 1963595; active = well fitted inhibition curve with a large enough effect in the signal ratio in the repeat runs, with a control signal flat; the % refers to the signal ratio)
Method in brief: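 HEK293 cells stably expressing DRD2, preincubated with 0.1 mM Ro20-1724 and compounds 10 min, were stimulated with 200 nM NKH477 plus 12 nM quinpirole for 30 min at room temperature; cAMP measured by HTRF (665/620 nm).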

[20] = p53 small molecule agonists, cell-based qHTS assay with rat liver microsomes: qHTS cell viability counter screen (AID 1963580); note: nearly all actives have a fitted effect of over 45% in size
Method in brief: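 Cytotoxicity counter screen: intracellular ATP read by CellTiter-Glo luminescence in the p53 reporter wells. HCT-116 p53RE-bla cells were treated for 16 h at 37 C alongside rat liver microsomes and NADPH, each 0.5 mg/mL final.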
% is set by controls: 0 for no effect and ±100 for the full control effect.

Sequence of D(2) dopamine receptor (Homo sapiens) (P14416 whole entry, looked up): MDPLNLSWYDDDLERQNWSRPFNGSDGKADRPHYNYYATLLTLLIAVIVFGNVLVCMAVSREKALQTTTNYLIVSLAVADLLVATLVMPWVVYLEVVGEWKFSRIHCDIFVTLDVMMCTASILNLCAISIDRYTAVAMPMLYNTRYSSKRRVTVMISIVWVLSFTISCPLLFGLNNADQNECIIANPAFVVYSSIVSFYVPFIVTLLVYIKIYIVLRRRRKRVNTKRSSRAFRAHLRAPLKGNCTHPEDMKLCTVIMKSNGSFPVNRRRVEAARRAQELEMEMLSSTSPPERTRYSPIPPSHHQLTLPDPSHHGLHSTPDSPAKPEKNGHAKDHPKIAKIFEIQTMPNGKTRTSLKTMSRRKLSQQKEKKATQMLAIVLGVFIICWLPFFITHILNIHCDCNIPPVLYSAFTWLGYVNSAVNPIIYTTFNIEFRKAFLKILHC
Sequence of 5-hydroxytryptamine receptor 2A (Homo sapiens) (P28223 whole entry, looked up): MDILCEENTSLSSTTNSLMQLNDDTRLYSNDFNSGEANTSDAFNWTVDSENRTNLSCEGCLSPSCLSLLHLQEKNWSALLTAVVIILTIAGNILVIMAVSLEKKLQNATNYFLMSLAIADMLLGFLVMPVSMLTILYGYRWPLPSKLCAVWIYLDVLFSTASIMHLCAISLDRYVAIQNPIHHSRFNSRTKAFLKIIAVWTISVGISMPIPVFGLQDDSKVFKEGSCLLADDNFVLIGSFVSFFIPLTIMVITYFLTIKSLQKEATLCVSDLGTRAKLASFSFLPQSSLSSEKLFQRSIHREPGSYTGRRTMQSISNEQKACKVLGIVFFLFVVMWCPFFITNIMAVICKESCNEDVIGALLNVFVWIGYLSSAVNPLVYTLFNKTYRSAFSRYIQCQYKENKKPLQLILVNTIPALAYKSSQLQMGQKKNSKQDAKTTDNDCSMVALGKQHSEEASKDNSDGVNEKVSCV
Sequence of Beta-2 adrenergic receptor (Homo sapiens) (P07550 whole entry, looked up): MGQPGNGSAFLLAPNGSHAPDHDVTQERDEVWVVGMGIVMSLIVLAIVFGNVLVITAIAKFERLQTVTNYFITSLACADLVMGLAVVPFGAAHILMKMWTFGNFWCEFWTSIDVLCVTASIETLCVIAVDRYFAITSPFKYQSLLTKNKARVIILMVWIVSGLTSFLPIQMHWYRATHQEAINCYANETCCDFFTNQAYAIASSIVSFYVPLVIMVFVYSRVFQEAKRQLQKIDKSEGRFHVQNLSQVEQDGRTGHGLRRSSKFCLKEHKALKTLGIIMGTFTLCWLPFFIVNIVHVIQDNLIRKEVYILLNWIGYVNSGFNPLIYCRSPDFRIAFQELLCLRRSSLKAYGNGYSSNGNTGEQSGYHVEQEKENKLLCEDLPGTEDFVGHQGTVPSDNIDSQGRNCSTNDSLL
Sequence of Muscarinic acetylcholine receptor M1 (Homo sapiens) (P11229 whole entry, looked up): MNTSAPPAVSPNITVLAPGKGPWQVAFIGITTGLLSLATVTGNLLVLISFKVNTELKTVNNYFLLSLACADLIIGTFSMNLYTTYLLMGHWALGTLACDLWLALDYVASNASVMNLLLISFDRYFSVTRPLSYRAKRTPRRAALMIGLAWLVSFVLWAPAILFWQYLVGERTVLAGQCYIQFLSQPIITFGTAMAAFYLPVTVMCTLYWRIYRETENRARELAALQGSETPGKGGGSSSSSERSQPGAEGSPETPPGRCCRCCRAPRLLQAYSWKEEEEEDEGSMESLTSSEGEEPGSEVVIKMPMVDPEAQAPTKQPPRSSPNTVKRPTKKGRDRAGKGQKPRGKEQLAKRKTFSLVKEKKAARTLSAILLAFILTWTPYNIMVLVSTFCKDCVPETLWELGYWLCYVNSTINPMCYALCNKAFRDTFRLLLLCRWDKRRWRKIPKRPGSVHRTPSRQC
Sequence of KiSS-1 receptor (Homo sapiens) (Q969F8 whole entry, looked up): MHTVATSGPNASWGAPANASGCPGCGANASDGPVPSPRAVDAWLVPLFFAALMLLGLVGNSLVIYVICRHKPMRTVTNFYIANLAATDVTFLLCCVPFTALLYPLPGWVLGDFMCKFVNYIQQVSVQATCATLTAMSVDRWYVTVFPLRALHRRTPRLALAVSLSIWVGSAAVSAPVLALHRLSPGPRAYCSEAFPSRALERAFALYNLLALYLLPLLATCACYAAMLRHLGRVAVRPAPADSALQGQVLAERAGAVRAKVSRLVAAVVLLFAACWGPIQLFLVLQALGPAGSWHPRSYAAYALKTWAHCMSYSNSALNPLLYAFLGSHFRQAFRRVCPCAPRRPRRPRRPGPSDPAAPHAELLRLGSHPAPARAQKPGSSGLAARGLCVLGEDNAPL

COC(c1ccccc1)(c1ccccc1)[C@H](Oc1nc(C)cc(C)n1)C(=O)O
inactive: Potency [1] | Potency [2] | Potency [3] | Potency [4] | Potency [5] | Potency [6] | Potency [7] | Potency [8] | Potency [9] | Potency [10] | Potency [11] | Potency [12] | Potency [13] | Potency [14] | Potency [15] | Potency [16] | Potency [17] | Potency [18]

O=C1CCN(c2ccccc2)N1
inactive: Potency [1] | Potency [2] | Potency [3] | Potency [4] | Potency [5] | Potency [6] | Potency [7] | Potency [8] | Potency [9] | Potency [10] | Potency [11] | Potency [12] | Potency [13] | Potency [15] | Potency [16] | Potency [18] | Potency [19]

C=C[C@H]1CN2CC[C@H]1C[C@H]2[C@H](O)c1ccnc2ccc(OC)cc12
inactive: Potency [1] | Potency [2] | Potency [3] | Potency [4] | Potency [7] | Potency [20] | Potency [8] | Potency [10] | Potency [12] | Potency [13] | Potency [14] | Potency [15] | Potency [16] | Potency [18] | Potency [19]

O=c1oc2c(O)c(O)cc3c(=O)oc4c(O)c(O)cc1c4c23
inactive: activity change, negative = cytotoxicity [1] -4.32% [at 19 µM] | activity, positive = activation [2] -10.8% [at 19 µM] | activation [3] -1.64% [at 15.8 µM] | activation [4] 0.163% [at 11.8 µM] | activation [5] -4.17% [at 13.5 µM] | activity change, negative = cytotoxicity [7] 3.06% [at 13.5 µM] | activity change, negative = cytotoxicity [20] -3.76% [at 13.5 µM] | activity change, negative = cytotoxicity [8] -7.94% [at 13.5 µM] | activation [9] -1.21% [at 13.5 µM] | activity, negative = inhibition [10] -5.93% [at 12.7 µM] | activation [11] 2.19% [at 15.9 µM] | activity, negative = inhibition [12] 14.7% [at 12.6 µM] | activation [13] 0.409% [at 15.8 µM] | activation [14] -1.26% [at 19 µM] | activity change, negative = inhibition [15] -7.75% [at 18.9 µM] | activity change, negative = inhibition [16] -0.63% [at 19 µM] | activation [17] -28.3% [at 19 µM] | activity change, negative = inhibition [19] 0.195% [at 18.9 µM]
